Tau fibril FP – tau fibrillization inhibition (FP). P10636. K18 P301L tau heparin fibrillization, Alexa594 FP, 6 h. Potency, µM (titrated, usually from 57.7 µM), inactives show at the top dose activity, negative = inhibition, most hits filed as inhibitors. actives 0.39% (n = 280,000). AID 1468; note: potency is the fitted concentration of half-maximal effect; nearly all actives have a fitted effect of over 55% in size
Target sequence (P10636 561-689 P618L limits assumed): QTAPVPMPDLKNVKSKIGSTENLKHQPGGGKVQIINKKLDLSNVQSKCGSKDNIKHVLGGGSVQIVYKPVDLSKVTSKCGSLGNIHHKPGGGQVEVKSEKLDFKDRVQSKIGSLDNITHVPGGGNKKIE
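Heparin (20 uM) drove fibril formation of recombinant tau K18 P301L, 15 uM unlabeled with 0.24 uM Alexa 594 label, for 6 hr at 37 C in 100 mM sodium acetate pH 7. Fluorescence polarization (555/632 nm) read 1 hr after 30 uM ThT.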
NPSR antagonist – blocks cAMP signaling of the human neuropeptide S receptor | actives 1% (n = 220,000) | CHO-NPSR cells, cAMP TR-FRET, antagonist mode | Potency, µM (highest dose often 38.3 µM), for inactives: top-dose activity change, negative = inhibition, usual class: inhibitors; note: potency is the fitted concentration of half-maximal effect; nearly all actives have a fitted effect of over 50% in size
Target sequence (Q6W5P4 whole entry, looked up): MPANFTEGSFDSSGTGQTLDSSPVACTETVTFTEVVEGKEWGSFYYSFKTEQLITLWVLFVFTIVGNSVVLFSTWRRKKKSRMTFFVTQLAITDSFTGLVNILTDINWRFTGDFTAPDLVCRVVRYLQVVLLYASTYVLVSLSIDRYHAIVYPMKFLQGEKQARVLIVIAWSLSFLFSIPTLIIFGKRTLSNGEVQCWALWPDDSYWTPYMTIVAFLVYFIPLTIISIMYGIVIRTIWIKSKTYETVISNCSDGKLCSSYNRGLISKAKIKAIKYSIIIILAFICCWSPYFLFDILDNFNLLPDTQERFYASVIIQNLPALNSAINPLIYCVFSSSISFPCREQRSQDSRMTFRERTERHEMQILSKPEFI
KDM4E inh – JMJD2E (human) inhibition | actives 1.6% (n = 230,000) | Potency, µM (titrated, usually from 57.1 µM), for inactives: at the highest dose activity change, negative = inhibition, actives largely listed as inhibitors | JMJD2E catalytic domain, FDH-coupled NADH fluorescence (FDH is formaldehyde dehydrogenase) | B2RXH2; active = well fitted inhibition curve with a large enough effect, not every such curve was filed as active; inconclusive = small, poorly fitted or top-dose-only effect, or another doubt; inactive = no such curve, though single readings can be large or run the other way;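 note: potency is the fitted concentration of half-maximal effect; 0% = wells with enzyme and -100% = buffer wells without enzyme; nearly all actives have a fitted effect of over 50% in size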
Tau ThT inhib – tau fibrillization inhibition (ThT binding); P10636; recombinant tau K18 P301L, heparin-induced fibrillization, ThT fluorescence; Potency, µM (series often up to 57.4 µM), inactives show at the top dose activity, negative = inhibition, hits mostly inhibitors; actives 2.1% (n = 270,000); note: potency is the fitted concentration of half-maximal effect; nearly all actives have a fitted effect of over 55% in size
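Tau K18 P301L fragment (15 uM unlabeled plus 0.24 uM Alexa 594-labeled) in 100 mM sodium acetate pH 7 with compound, fibrillization induced by 20 uM heparin for 6 hr at 37 C. Thioflavin T (30 uM) added, fluorescence read after 1 hr (ex 450, em 510 nm).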
PNC inhibitor – inhibitors of perinucleolar compartment assembly; AID 2417; activity change (PNC), negative = inhibition, % at 10 µM; actives 3.1% (n = 140,000); PC3M PTB-GFP, PNC prevalence imaging, 16 h; active compounds read low;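 active = readout at or below -70, meaning at least 70% loss of cells showing the perinucleolar compartment, a nuclear body marking cancer cells; inconclusive = readout between -30 and a set limit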;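 note: plate controls were DMSO wells for no effect and camptothecin positive control wells for full effect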
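PC3M cells stably expressing PTB-GFP, 750–1000 cells/well, treated 16 h at 37 °C with compound (23 nl of library stock), in duplicate. After paraformaldehyde fixation and Hoechst stain, imaged at 20x; PNC prevalence scored by image analysis.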
Tau fluor counter – counter-screen for tau fibril formation inhibitors | Potency, µM (series often up to 57.7 µM), inactives show top-dose activity change, negative = decrease | actives 0.93% (n = 280,000) | tau K18 P301L Alexa594 fluorescence, heparin fibrillization; note: potency is the fitted concentration of half-maximal effect; nearly all actives have a fitted effect of over 55% in size
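Human tau K18 P301L (15 uM unlabeled, 0.24 uM Alexa 594-labeled) in 100 mM sodium acetate pH 7 with 20 uM heparin, 6 hr at 37 C. ThT 30 uM added, 1 hr ambient; Alexa 594 FP and total fluorescence read at 555/632 nm.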
Starred values were filed as active, the others as inactive; ? = inconclusive; . = no result given; [ ] = another dose, or the depositor's remark. An excerpt weighted towards active compounds, which were near 5.1% of everything screened. Unless noted, calls come from the whole dose curve; as a rule, active = well fitted curve in the direction sought with a large enough effect; inconclusive = small, poorly fitted or top-dose-only effect, or another doubt; inactive = no such curve, though single readings can be large; an effect the other way counts as inactive or inconclusive. Unless noted, % is set by controls: 0 for no effect and ±100 for the full control effect.

SMILES	Tau fibril FP	NPSR antagonist	KDM4E inh	Tau ThT inhib	PNC inhibitor	Tau fluor counter
CN(C)CCNC(=O)/C=N/O	4.5%	19.0%	3.1%	4.7%	-88.9*	0.0%
CCOc1ccc2nc(N(Cc3cccnc3)C(=O)c3ccco3)sc2c1	-2.5%	.	.	-7.7%	.	-21.9%
Cc1cccc(OCC(=O)NNc2c3ccccc3nc3ccccc23)c1	8.0%	?	2.7%	?	-8.7	14.1µM*[quencher]
COc1cc([N+](=O)[O-])cc(/C=N/NC(=O)c2cc(C)nc3ccccc23)c1O	-8.3%	-1.6%	25.1µM*	14.1µM*	.	-22.2%
CCC(C)Nc1nc(-c2ccc3c(c2)NC(=O)CO3)cs1 (stereo not given)	-4.3%	?	6.3%	?	-21.9	?
CCCc1nnc(NC(=O)c2nc(S(=O)(=O)Cc3ccc(C)cc3)ncc2Cl)s1	?	.	.	?	.	-20.2%
Cc1ccc(C)c(NC(=O)CCCn2c(C)c3cnn(-c4ccccc4)c(=O)c3c2C)c1	2.3%	.	.	-7.1%	.	-16.5%
O=C(CSc1nc2ccc(Nc3nc(N4CCCC4)nc(N4CCCC4)n3)cc2s1)NCc1ccco1	6.6%	-32.0%	20µM*	.	.	-26.2%
Cc1ccccc1OCCSc1nc2ccc(NC(=O)c3cccs3)cc2s1	10µM*	.	.	14.1%	.	?
Cc1ccccc1OCc1ccc(-c2nc(C#N)c(NCc3cccnc3)o2)o1	?	.	.	?	.	17.8µM*[quencher]
NNc1nc2c(F)cc(F)cc2s1	-4.8%	-41.1%	0.3%	12.6µM*	1.2	?
CCCCC[C@H](O)/C=C/C1=C(CCCCCCC(=O)O)C(=O)CC1	5.1%	-26.1%	-8.0%	-17.5%	-114.6*	-1.6%
COc1ccc(NC(=O)/C(C#N)=C\c2ccc(OCc3ccc(C(=O)O)cc3)c(OC)c2)cc1	-16.4%	-27.7%	?	3.98µM*	.	-20.7%
COc1ccc(OCC(=O)Nc2cccc(-c3nc4ccccc4s3)c2C)cc1	3.1%	.	.	?	.	-11.2%
Cc1cccc(CC(=O)NC2CC(=O)N(c3ccccc3)C2)c1 (stereo not given)	-3.4%	.	.	-6.1%	.	-3.8%
CC1=NN(c2cccc(C(=O)O)c2)C(=O)/C1=C\C=C\c1ccco1	?	?	9.1%	14.1µM*	17.6	?
COc1ccc(Cn2ccc3nc(C)c(C(=O)Nc4ccc(OC)cc4OC)cc3c2=O)cc1	5.2%	.	.	-1.7%	.	-6.2%
O=[N+]([O-])c1c(NCCCO)cc(Sc2ccc(Cl)cc2)c2nonc12	?	?	-3.2%	12.6µM*	?	?
Cc1cc(NS(=O)(=O)c2ccc(NC(=O)CN3C(=O)c4ccccc4C3=O)cc2)nc(C)n1	-4.6%	0.6%[46.1 µM]	2.3%	1.7%	1.4	-1.9%
CCN(CC)c1ccc(/C=N/Nc2nc3ccccc3[nH]2)c(O)c1	2.0%	?	15.8µM*	14.1µM*	?	17.8µM*[quencher]
CCCCCCCN1N=C(C)C(C(=O)c2ccccc2)C1=O (stereo not given)	1.6%	?	?	-6.3%	-84.8*	-0.4%
COc1ccccc1N1CCN(C(=O)CN(C2CCCCC2)S(C)(=O)=O)CC1	-0.2%	4.7%	4.0%	-5.8%	.	-5.7%
O=C(N/N=C/C=C/c1cccc([N+](=O)[O-])c1)C(O)c1ccccc1 (stereo not given)	-2.8%	15.7%	2.5%	-17.8%	.	-12.9%
COc1ccc(NS(=O)(=O)c2cc(NC(=O)C3CC3)ccc2N2CCOCC2)cc1	2.3%	-35.3%	-19.6%	0.8%	.	-10.4%
Oc1ccccc1/C=N/Nc1cccc2cccnc12	15.2%	-12.4%[46.1 µM]	?	?	61.9	12.6µM*[quencher]
SMILES	Tau fibril FP	NPSR antagonist	KDM4E inh	Tau ThT inhib	PNC inhibitor	Tau fluor counter
COCCN(CC(=O)NCc1ccc2c(c1)OCO2)C(=O)CCC(=O)Nc1nccs1	1.7%	-11.3%[46.1 µM]	6.3%	-0.2%	-100.0*	2.1%
COc1ccc(CN(CCC(c2ccccc2)c2ccc(OC(C)C)cc2)C(=O)CCl)cc1OC (stereo not given)	11.9%	10µM*	-18.9%	?	?	-13.1%
O=C(O)CC/C(=C\c1ccc(N2CCCC2)c([N+](=O)[O-])c1)c1nc2ccccc2s1	-11.5%	-39.0%	8.1%	4.47µM*	.	-23.9%
O=C(Cn1c(-c2cccs2)cc2ccccc21)NCCCN1CCN(c2cccc(Cl)c2)CC1	10.0%	.	.	?	.	?
Cc1ccc(Nc2c(-c3ccccc3O)nc3cnccn23)cc1	10.3%	-27.4%	-24.2%	-17.2%	.	17.8µM*[quencher]
O=C1C2C3C=CC(C3)C2C(=O)N1c1cccc(N2C(=O)C3C4C=CC(C4)C3C2=O)n1 (stereo not given)	4.8%	-7.8%[46.1 µM]	6.0%	-16.4%	-98.8*	-5.1%
O=C(O)COc1ccc2nsnc2c1Cl	3.3%	12.6µM*	?	-5.2%	?	-0.3%
CC(=O)O[C@]1(C(C)=O)CC[C@H]2C3C=C(Cl)C4=CC(=O)[C@@H]5C[C@H]5[C@]4(C)C3CC[C@@]21C (stereo not given in full)	0.8%	12.6µM*	3.7%	-13.8%	.	-12.6%
CC(C)CNC(=O)NC(=O)COc1c(F)c(F)cc(F)c1F	?	-16.3%[46.1 µM]	?	?	-16.9	15.8µM*[quencher]
Cc1[nH]nc2c1C(c1ccccc1F)CC(=O)N2 (stereo not given)	-0.1%	-5.5%[46.1 µM]	-0.1%	6.6%	-106.3*	0.9%
COc1cc(C2=NOC(C(=O)NCc3ccccn3)C2)cc(OC)c1OC (stereo not given)	-9.4%	4.1%[46.1 µM]	6.0%	-8.4%	?	-6.6%
Cc1cc(Cl)ccc1NC(=O)c1cc2ccccn2n1	1.5%	.	.	?	.	-15.0%
O=C(/C=C/c1ccc(Cl)cc1)N1CCN(c2ccc(Cl)cc2[N+](=O)[O-])CC1	1.8%	-19.2%[46.1 µM]	-3.5%	7.94µM*	16.4	-19.8%
COc1cc(Nc2c3c(nc4ccccc24)CCCC3)cc(OC)c1OC	1.1%	-55.0%	4.1%	?	.	-24.1%
CN1CC=C2C(C#N)=C(N)C(C#N)(C#N)C(c3cccc(Cl)c3Cl)C2C1 (stereo not given)	?	-6.0%[46.1 µM]	?	?	21.9	-24.7%
C=CC(C1=CC(=O)C(OC)=C(OC)C1=O)c1ccccc1 (stereo not given)	?	.	?	12.6µM*	.	25.1µM*[quencher]
COCCOC(=O)c1[nH]c2c(c1C)C(=O)CC(c1ccc(N(C)C)cc1)C2 (stereo not given)	10.6%	-21.1%[46.1 µM]	-4.9%	?	?	-20.7%
CC(=O)N[C@@H](CSC(=O)[C@]1([C@@H](O)C(C)C)NC(=O)[C@H](C)[C@@H]1O)C(=O)O	0.1%[11.6 µM]	.	.	-16.0%[11.5 µM]	.	-9.7%[11.6 µM]

Compound activity from PubChem BioAssay.
